{"source": "the supplement of paper PMC9844399", "note": "A number with no mark means an inactive call.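 Also: High-content confocal imaging of branched-DNA amplified FISH in 384-well plates, Hoechst-defined nuclei, score is well value minus plate DMSO median over DMSO robust SD, four wells per compound.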"}
{"tested_on": "HeLa", "assay": "MALAT1 nuclear FISH intensity, robust Z-score vs DMSO; higher = more nuclear MALAT1 lncRNA, active = -3 or less", "conditions": "10 µM; 6 h"}
{"smiles": "Cl.O=C([O-])c1ccc(-c2c3nc(c(-c4ccc(C(=O)O)cc4)c4nc(c(-c5ccc(C(=O)O)cc5)c5ccc([nH]5)c(-c5ccc(C(=O)[O-])cc5)c5ccc2[n-]5)C=C4)C=C3)cc1.[Mn+3]", "note": "[MnTBAP chloride]", "MALAT1 nuclear FISH intensity": -0.439}
{"smiles": "COc1ccc2[nH]c([S@@+]([O-])Cc3ncc(C)c(OC)c3C)nc2c1", "note": "[Esomeprazole Potassium]", "MALAT1 nuclear FISH intensity": 0.0157}
{"smiles": "O=C(O)c1cn(C2CC2)c2cc(N3CCNCC3)c(F)cc2c1=O", "note": "[Ciprofloxacin]", "MALAT1 nuclear FISH intensity": 0.579}
{"smiles": "O=C(O[C@@H]1C[C@@H]2C[C@H]3C[C@H](C1)N2CC3=O)c1c[nH]c2ccccc12", "note": "[Dolasetron]", "MALAT1 nuclear FISH intensity": -0.75}
{"smiles": "COc1ccc(-n2c(SCCCN3C(=O)c4cccc5cccc(c45)C3=O)nnc2-c2ccncc2)cc1", "MALAT1 nuclear FISH intensity": -0.954}
{"smiles": "CN(C)CCC[C@@]1(c2ccc(F)cc2)OCc2cc(C#N)ccc21", "note": "[Escitalopram]", "MALAT1 nuclear FISH intensity": 0.947}
{"smiles": "Clc1ccc(COC(Cn2ccnc2)c2ccc(Cl)cc2Cl)cc1", "note": "(stereo not drawn) [Econazole nitrate]", "MALAT1 nuclear FISH intensity": -1.3}
{"smiles": "CCCC(=O)Nc1ncnc2c1ncn2[C@@H]1O[C@@H]2COP(=O)(O)O[C@H]2[C@H]1OC(=O)CCC", "note": "[Dibutyrylcyclic AMP]", "MALAT1 nuclear FISH intensity": -0.304}
{"smiles": "CC[C@H](C)[C@H](N)C1=N[C@H](C(=O)N[C@@H](CC(C)C)C(=O)N[C@H](CCC(=O)O)C(=O)N[C@H](C(=O)N[C@H]2CCCCNC(=O)[C@H](CC(N)=O)NC(=O)[C@@H](CC(=O)O)NC(=O)[C@H](Cc3cnc[nH]3)NC(=O)[C@@H](Cc3ccccc3)NC(=O)[C@H]([C@@H](C)CC)NC(=O)[C@@H](CCCN)NC2=O)[C@@H](C)CC)CS1", "note": "[Bacitracin]", "MALAT1 nuclear FISH intensity": -0.21}
{"smiles": "NC(=O)Cc1cccc(C(=O)c2ccccc2)c1N", "note": "[Nepafenac]", "MALAT1 nuclear FISH intensity": -0.52}
{"smiles": "COc1ccc(C=CC(=O)c2c(-c3ccccc3)c3cc(C)ccc3[nH]c2=O)cc1", "note": "[Ceranib 1]", "MALAT1 nuclear FISH intensity": -1.06}
{"smiles": "O=c1[nH]c2cc(C(F)(F)F)ccc2n1-c1cc(C(F)(F)F)ccc1O", "MALAT1 nuclear FISH intensity": 0.418}
{"smiles": "N=C(N)NCCCC[C@@H]1NC(=O)CCSSC[C@@H](C(N)=O)NC(=O)[C@@H]2CCCN2C(=O)[C@H](Cc2c[nH]c3ccccc23)NC(=O)[C@H](CC(=O)O)NC(=O)CNC1=O", "note": "[Eptifibatide]", "MALAT1 nuclear FISH intensity": 0.621}
{"smiles": "Cc1cc(C(=O)NNCc2ccccc2)no1", "note": "[Isocarboxazid]", "MALAT1 nuclear FISH intensity": -0.791}
{"smiles": "CCN(CC)CCOC(=O)C1(C2CCCCC2)CCCCC1", "MALAT1 nuclear FISH intensity": 1.14}
{"smiles": "CC(=O)Nc1nnc(S(N)(=O)=O)s1", "note": "[Acetazolamide]", "MALAT1 nuclear FISH intensity": -2.08}
{"smiles": "O=C(O)c1cccnc1Nc1cccc(C(F)(F)F)c1", "note": "[Niflumic acid]", "MALAT1 nuclear FISH intensity": -0.0939}
{"smiles": "C[N+](C)(C)CCOC(=O)CCC(=O)OCC[N+](C)(C)C", "MALAT1 nuclear FISH intensity": "-3.13 (active)"}
{"smiles": "Nc1nc(=O)[nH]cc1F", "note": "[Flucytosine]", "MALAT1 nuclear FISH intensity": -0.522}
{"smiles": "CCOC(=O)[C@H](CCc1ccccc1)N[C@@H](C)C(=O)N1Cc2ccccc2C[C@H]1C(=O)O", "MALAT1 nuclear FISH intensity": -0.13}
{"smiles": "O=C(O)c1ccccc1Nc1ccccc1", "note": "[N-Phenylanthranilic acid]", "MALAT1 nuclear FISH intensity": 1.66}
{"smiles": "O=C1N=C(O)CN1N=Cc1ccc(-c2ccc([N+](=O)[O-])cc2)o1", "MALAT1 nuclear FISH intensity": -0.248}
{"smiles": "O=C(O)CCC/C=C\\CC1C(O)CC(O)C1/C=C/C(O)COc1cccc(Cl)c1", "note": "(stereo not drawn) [Cloprostenol]", "MALAT1 nuclear FISH intensity": 1.88}
{"smiles": "Nc1nc(Cl)nc2c1ncn2[C@H]1C[C@H](O)[C@@H](CO)O1", "note": "[Cladribine]", "MALAT1 nuclear FISH intensity": 0.999}
{"smiles": "Nc1nc(F)nc2c1ncn2[C@@H]1O[C@H](COP(=O)(O)O)[C@@H](O)[C@@H]1O", "note": "[Fludarabine Phosphate]", "MALAT1 nuclear FISH intensity": -0.596}
{"smiles": "COc1cc(/C=C/C(=O)CC(=O)/C=C/c2ccc(O)c(OC)c2)ccc1O", "note": "[Curcumin]", "MALAT1 nuclear FISH intensity": 0.507}
{"smiles": "COc1cc2ncnc(Nc3cccc(Cl)c3)c2cc1OC", "MALAT1 nuclear FISH intensity": -0.787}
{"smiles": "CCOC(=O)O[C@]1(C(=O)OCCl)CC[C@H]2[C@@H]3CCC4=CC(=O)C=C[C@]4(C)[C@H]3[C@@H](O)C[C@@]21C", "note": "[Loteprednol Etabonate]", "MALAT1 nuclear FISH intensity": 1.33}
{"smiles": "Cc1c(C)c2c(c(C)c1O)CCC(C)(COc1ccc(CC3SC(=O)NC3=O)cc1)O2", "note": "(stereo not drawn) [Troglitazone]", "MALAT1 nuclear FISH intensity": 0.427}
{"smiles": "CNC(=O)c1cnn(-c2nc(N)c3ncn([C@@H]4O[C@H](CO)[C@@H](O)[C@H]4O)c3n2)c1", "note": "[Regadenoson]", "MALAT1 nuclear FISH intensity": -1.63}
{"smiles": "CCCCCCCC/C=C\\C/C=C\\C/C=C\\CCCC(=O)NCCO", "note": "[Mead ethanolamide]", "MALAT1 nuclear FISH intensity": -0.149}
{"smiles": "CC(=O)NC(C)(C)C(=O)N1CCC[C@H]1C(=O)NC(C)(C)C(=O)N[C@@H](C)C(=O)NC(C)(C)C(=O)N[C@@H](C)C(=O)N[C@@H](CCC(N)=O)C(=O)NC(C)(C)C(=O)N[C@H](C(=O)NC(C)(C)C(=O)NCC(=O)N[C@@H](CC(C)C)C(=O)NC(C)(C)C(=O)N1CCC[C@H]1C(=O)N[C@H](C(=O)NC(C)(C)C(=O)NC(C)(C)C(=O)N[C@@H](CCC(=O)O)C(=O)N[C@@H](CCC(N)=O)C(=O)N[C@H](CO)Cc1ccccc1)C(C)C)C(C)C", "note": "[Alamethicin]", "MALAT1 nuclear FISH intensity": -1.85}
{"smiles": "CC(=O)NC[C@H]1CN(c2ccc(N3CCOCC3)c(F)c2)C(=O)O1", "note": "[Linezolid]", "MALAT1 nuclear FISH intensity": -1.13}
